According to PubChem BioAssay AID1159580 (chemical genetic matrix, 2015):
Among all 5,500 compounds or so, about 2,000 (36%) were called active. Not shown: some 18% with an inconclusive outcome. Cut-off read from the data, not from the text of the source: active = normalized growth mostly below about 0.91 (no sharp cut-off); inconclusive = no clear call, values can overlap the other calls; inactive = mostly above about 0.92. The list shows a part of the results.

Assay: chemical genetic growth profiling, strain panel (AID 1159580);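 note: tested at 20 µM; growth read once vehicle control cultures reached saturation at 30 °C; 1 = growth at the plate median or of vehicle wells; lower values mean less growth of the strain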
Conditions: S. cerevisiae deletion strains, growth OD
[1] = locus YCL061C, strain MRC1, hits give low values
[2] = locus YDR150W, strain NUM1, hits give low values
[3] = locus YHR030C, strain SLT2, hits give low values
[4] = locus YJL187C, strain SWE1, hits give low values
[5] = locus YMR307W, strain GAS1, hits give low values
[6] = locus YNL153C, strain GIM3, hits give low values
[7] = locus YNL322C, strain KRE1, hits give low values
[8] = locus YPL055C, strain LGE1, hits give low values

Measured: normalized growth

Cc1ccc2cc(C)c(C)cc2c1
inactive: locus YAL013W, strain DEP1, hits give low values 0.994 | locus YBR229C, strain ROT2, hits give low values 0.991 | [1] 0.992 | locus YDL101C, strain DUN1, hits give low values 1.02 | [2] 1.05 | locus YEL061C, strain CIN8, hits give low values 1 | locus YGR078C, strain PAC10, hits give low values 0.99 | [3] 0.729 | locus YHR087W, strain rtc3, hits give low values 1.01 | [4] 0.993 | locus YJR043C, strain POL32, hits give low values 0.989 | locus YJR075W, strain HOC1, hits give low values 0.961 | locus YLR039C, strain RIC1, hits give low values 0.897 | locus YLR058C, strain SHM2 (second series), hits give low values 0.992 | locus YLR085C, strain ARP6, hits give low values 0.949 | locus YLR262C, strain YPT6, hits give low values 0.831 | locus YML094W, strain GIM5, hits give low values 1 | locus YMR219W, strain ESC1, hits give low values 1.01 | locus YMR263W, strain SAP30, hits give low values 1 | [5] 0.742 | [6] 0.952 | locus YNL298W, strain CLA4 (second series), hits give low values 0.957 | [7] 0.985 | locus YNR030W, strain Alg12, hits give low values 0.958 | locus YOL006C, strain TOP1, hits give low values 0.902 | [8] 1.02 | locus YPL241C, strain CIN2, hits give low values 0.995 | locus YPR135W, strain CTF4, hits give low values 0.899

CC(C)(N=NC(C)(C)C(=N)N)C(=N)N
inactive: locus YAL021C, strain ccr4, hits give low values 0.995 | locus YAL026C, strain drs2, hits give low values 1.05 | locus YAL030W, strain snc1, hits give low values 1.02 | locus YBL061C, strain skt5, hits give low values 1.02 | locus YBR009C, strain hhf1, hits give low values 1.07 | locus YBR023C, strain chs3, hits give low values 1.02 | locus YBR171W, strain sec66, hits give low values 1.03 | locus YBR231C, strain swc5, hits give low values 1.04 | locus YBR279W, strain paf1, hits give low values 1.03 | locus YCL011C, strain gbp2, hits give low values 1.03 | locus YCL016C, strain dcc1, hits give low values 1.03 | [1] 1.03 | locus YCL069W, strain vba3, hits give low values 1.02 | locus YCR088W, strain abp1, hits give low values 1.02 | locus YDL005C, strain med2, hits give low values 1.03 | locus YDL040C, strain nat1, hits give low values 1.02 | locus YDR001C, strain nth1, hits give low values 1.02 | locus YDR069C, strain doa4, hits give low values 1.03 | locus YDR137W, strain rgp1, hits give low values 0.998 | locus YDR159W, strain sac3, hits give low values 1.05 | locus YDR195W, strain ref2 1 | locus YDR297W, strain sur2, hits give low values 1.02 | locus YDR334W, strain swr1, hits give low values 1.03 | locus YDR335W, strain msn5, hits give low values 1.02 | locus YDR392W, strain spt3, hits give low values 0.98 | locus YEL003W, strain gim4, hits give low values 1.03 | locus YEL037C, strain rad23, hits give low values 1.02 | locus YEL061C, strain CIN8 (second series), hits give low values 1.02 | locus YER015W, strain faa2, hits give low values 1.03 | locus YER016W, strain bim1, hits give low values 1.04 | locus YER111C, strain swi4, hits give low values 1.03 | locus YER155C, strain BEM2 (second series), hits give low values 1.03 | locus YFR010W, strain ubp6, hits give low values 1.03 | locus YGL167C, strain pmr1, hits give low values 1.03 | locus YGL173C, strain kem1, hits give low values 1.05 | locus YGL227W, strain vid30, hits give low values 1.02 | locus YGL240W, strain doc1, hits give low values 1.04 | locus YGL253W, strain hxk2, hits give low values 1.01 | locus YHR013C, strain ard1, hits give low values 1.05 | locus YHR027C, strain rpn1, hits give low values 1.03 | [3] 0.971 | locus YHR079C, strain IRE1, hits give low values 0.971 | locus YHR142W, strain chs7, hits give low values 0.965 | locus YJL092W, strain hpr5, hits give low values 1.03 | locus YJL095W, strain BCK1 (second series), hits give low values 1.02 | locus YJL095W, strain BCK1, hits give low values 0.969 | locus YJL115W, strain asf1, hits give low values 1.02 | locus YJL129C, strain trk1, hits give low values 1.03 | locus YJL154C, strain vps35, hits give low values 1.02 | locus YJL164C, strain tpk1, hits give low values 1.02 | locus YJL166W, strain qcr8, hits give low values 1.01 | [4] 1.02 | locus YJR066W, strain TOR1, hits give low values 0.896 | locus YKL160W, strain elf1, hits give low values 0.99 | locus YKR026C, strain gcn3, hits give low values 1.02 | locus YKR091W, strain srl3, hits give low values 1.02 | locus YLL001W, strain dnm1, hits give low values 1.03 | locus YLL026W, hits give low values 1.02 | locus YLL041C, strain sdh2, hits give low values 1.02 | locus YLR027C, strain aat2, hits give low values 1.03 | locus YLR113W, strain HOG1, hits give low values 0.985 | locus YLR221C, strain rsa3, hits give low values 1.02 | locus YLR258W, strain gsy2, hits give low values 1.04 | locus YLR262C, strain YPT6 (second series), hits give low values 1.03 | locus YLR320W, strain mms22, hits give low values 1.07 | locus YLR342W, strain FKS1, hits give low values 1.03 | locus YLR357W, strain rsc2, hits give low values 1.06 | locus YLR370C, strain arc18, hits give low values 1.03 | locus YLR384C, strain iki3, hits give low values 1.02 | locus YML120C, strain ndi1, hits give low values 1.04 | locus YMR058W, strain fet3, hits give low values 1.03 | locus YMR125W, strain sto1, hits give low values 1.04 | locus YMR129W, hits give low values 1.01 | locus YMR205C, strain PFK2, hits give low values 1.08 | locus YMR231W, strain pep5, hits give low values 1.02 | locus YNL071W, strain lat1, hits give low values 1.02 | locus YNL183C, strain NPR1, hits give low values 0.906 | locus YNL209W, strain ssb2, hits give low values 1.03 | locus YNL248C, strain rpa49, hits give low values 0.99 | locus YNL322C, strain KRE1 (second series), hits give low values 1.01 | locus YNR049C, strain mso1, hits give low values 1.02 | locus YOR001W, strain rrp6, hits give low values 1.02 | locus YOR070C, strain gyp1, hits give low values 1.04 | locus YOR080W, strain dia2, hits give low values 1.03 | locus YOR083W, strain WHI5, hits give low values 0.988 | locus YOR106W, strain vam3, hits give low values 0.886 | locus YOR231W, strain MKK1, hits give low values 0.976 | locus YOR265W, strain rbl2, hits give low values 1.02 | locus YOR270C, strain vph1, hits give low values 1.02 | locus YOR290C, strain snf2, hits give low values 1 | locus YPL051W, strain arl3, hits give low values 1.01 | locus YPL078C, strain atp4, hits give low values 0.983 | locus YPL106C, strain sse1, hits give low values 1.05 | locus YPL240C, strain hsp82, hits give low values 1.01 | locus YPL256C, strain CLN2, hits give low values 0.979

C[C@H]1OC[C@@H](C[N+](C)(C)C)O1
inactive: locus YAL040C, strain CLN3, hits give low values 1.01 | locus YCL061C, strain MRC1 (second series), hits give low values 1.01 | [2] 1 | locus YDR363W, strain ESC2, hits give low values 1.02 | locus YER002W, strain NOP16, hits give low values 1.04 | [5] 1 | [6] 1.02 | locus YNL175C, strain NOP13, hits give low values 1.02 | locus YNL197C, strain WHI3, hits give low values 1 | locus YNL224C, strain SQS1, hits give low values 1.02 | [7] 1.02 | locus YOR083W, strain WHI5 (second series), hits give low values 1.03 | [8] 1.05
